Results: PubChem BioAssay (NCI)
The panel holds about 79,000 compounds, 15% with a hit somewhere; the sample as a whole holds those more often. Active and inactive are the calls of the source. Cut-off read from the data, not from the text of the source: active = growth inhibition above about 70%; inactive = the rest.

What was measured:
[1] = NCI Yeast Anticancer Drug Screen. Data for the rad52 strain (AID 147);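 note: 0% = growth of vehicle-treated control cultures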; conditions: S. cerevisiae rad52 mutant growth inhibition, stronger effect = higher value
Summary of the method: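 Compounds are applied to a genetically defined yeast strain lacking normal DNA damage repair, and inhibition of growth is expressed relative to cultures given vehicle only.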

[2] = NCI Yeast Anticancer Drug Screen. Data for the wt1 strain (AID 149);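 note: 0% = growth of vehicle-treated wt1 cultures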; conditions: S. cerevisiae wt1 strain (SPY 50644) growth inhibition, stronger effect = higher value
Summary of the method: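 Compounds are added to wt1 yeast cultures. Growth is then measured. Inhibition is expressed relative to vehicle-treated controls.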

[3] = NCI Yeast Anticancer Drug Screen. Data for the rad50EPP+ strain (AID 151);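 note: 0% = growth of vehicle-treated control cultures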; conditions: S. cerevisiae rad50 mutant strain, stronger effect = higher value
Summary of the method: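 Compounds were applied to the rad50EPP+ yeast strain, which bears a defined DNA repair alteration, and growth inhibition was determined relative to vehicle-treated cultures.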

[4] = NCI Yeast Anticancer Drug Screen. Data for the rad50 strain (AID 155);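 note: 0% = growth of vehicle-only cultures of the same strain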; conditions: S. cerevisiae rad50 strain growth inhibition, stronger effect = higher value
Summary of the method: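 Inhibition values express reduced yeast growth in compound-treated cultures relative to vehicle-treated controls.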

[5] = NCI Yeast Anticancer Drug Screen. Data for the mec2-1 strain (AID 157); conditions: S. cerevisiae mec2-1 strain, stronger effect = higher value
Summary of the method: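 Strain: mec2-1 (DNA repair/cell cycle alteration). Compound exposure, then growth measured; inhibition expressed relative to vehicle.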

[6] = NCI Yeast Anticancer Drug Screen. Data for the rad14 strain (AID 159);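 note: 0% = growth of vehicle-treated control cultures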; conditions: S. cerevisiae rad14 strain growth inhibition, stronger effect = higher value
Summary of the method: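 A mutant yeast strain defective in DNA damage repair is treated with compound; inhibition of its growth is scored against untreated, vehicle-exposed cultures.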

[7] = NCI Yeast Anticancer Drug Screen. Data for the sgs1 mgt1 strain (AID 161);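 note: 0% = growth of cultures given vehicle only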; conditions: S. cerevisiae sgs1 mgt1 strain, stronger effect = higher value
Summary of the method: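 Inhibition of yeast growth, normalised to vehicle-treated controls, is reported for a strain bearing genetic alterations in DNA damage repair.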

[8] = NCI Yeast Anticancer Drug Screen. Data for the CLN2oe strain (AID 163);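 note: 0% = growth of vehicle-only control cultures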; conditions: S. cerevisiae CLN2oe strain, stronger effect = higher value
Summary of the method: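 Growth of a genetically modified yeast strain is measured after compound exposure and compared with cultures given vehicle alone.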

[9] = NCI Yeast Anticancer Drug Screen. Data for the cln2 rad14 strain (AID 165);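 note: 0% = growth equal to vehicle treated cultures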; conditions: S. cerevisiae cln2 rad14 strain, stronger effect = higher value
Summary of the method: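 Compounds are applied to the cln2 rad14 yeast strain, and growth is then compared with that of vehicle-treated cultures to give inhibition.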

[10] = NCI Yeast Anticancer Drug Screen. Data for the bub3 strain (AID 167); conditions: S. cerevisiae bub3 mutant strain, stronger effect = higher value
Summary of the method: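 Steps: expose the mutant yeast strain to compound; grow alongside vehicle-treated cultures; measure growth; express inhibition against the vehicle cultures.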

[11] = NCI Yeast Anticancer Drug Screen. Data for the wt2 strain (AID 169);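 note: 0% = growth of vehicle-treated yeast cultures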; conditions: S. cerevisiae wt2 strain growth inhibition, stronger effect = higher value
Summary of the method: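 This strain belongs to a panel of yeast strains with defined genetic alterations in DNA damage repair or cell cycle control. Compounds are applied, and growth inhibition is measured against vehicle-treated cultures.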

[12] = NCI Yeast Anticancer Drug Screen. Data for the mlh1 strain (AID 171);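 note: 0% = growth of vehicle-treated control cultures of the same strain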; conditions: S. cerevisiae mlh1 strain growth inhibition, stronger effect = higher value
Summary of the method: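 Growth of the mutant yeast strain after compound exposure, expressed as inhibition relative to vehicle-only controls.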

[13] = NCI Yeast Anticancer Drug Screen. Data for the sgs1 strain (AID 173);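 note: 0% = growth of vehicle-only control cultures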; conditions: S. cerevisiae sgs1 mutant, stronger effect = higher value
Summary of the method: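 Growth of a yeast strain bearing a defined genetic alteration is measured after compound treatment. Inhibition is expressed relative to vehicle-only controls.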

[14] = NCI Yeast Anticancer Drug Screen. Data for the mlh1 rad18 strain (AID 175); conditions: S. cerevisiae mlh1 rad18 strain growth inhibition, stronger effect = higher value
Summary of the method: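 Read-out is yeast growth inhibition, calculated against vehicle-only controls. The compound was applied to a strain engineered with DNA damage repair alterations.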

[15] = NCI Yeast Anticancer Drug Screen. Data for the rad18 strain (AID 177); conditions: S. cerevisiae rad18 mutant growth inhibition, stronger effect = higher value
Summary of the method: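 Growth of the mutant yeast strain after compound exposure, normalised to vehicle-only cultures.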

[16] = at 5.0 µM (retest, dose inferred, filed as 0.5)
[17] = at 50.0 µM (retest, dose inferred, filed as 5.0)

Measured: growth inhibition

OC(CN1CCCCC1)c1cc(Cl)c(Cl)c(Cl)c1 (stereo unspecified)
active: [10]; at 50.0 µM 70.8%
inactive: [1]; at 1.2 µM 3% | [1]; at 3.7 µM 11% | [1]; at 11.0 µM 17% | [1]; at 33.0 µM 28% | [1]; at 100.0 µM 40% | [2]; at 1.2 µM 4% | [2]; at 3.7 µM 9% | [2]; at 11.0 µM 6% | [2]; at 33.0 µM 6% | [2]; at 100.0 µM 14% | [3]; at 1.2 µM 3% | [3]; at 3.7 µM 8% | [3]; at 11.0 µM 10% | [3]; at 33.0 µM 7% | [3]; at 100.0 µM 1% | [4]; at 1.2 µM 5% | [4]; at 3.7 µM 13% | [4]; [16] 2% | [4]; at 11.0 µM 11% | [4]; at 33.0 µM 20% | [4]; [17] 41% | [4]; at 50.0 µM 38.4% | [4]; at 100.0 µM 36% | [5]; at 1.2 µM 5% | [5]; at 3.7 µM 11% | [5]; [16] 2% | [5]; at 11.0 µM 15% | [5]; at 33.0 µM 24% | [5]; [17] 49% | [5]; at 50.0 µM 32.2% | [5]; at 100.0 µM 38% | [6]; at 1.2 µM 9% | [6]; at 3.7 µM 25% | [6]; at 11.0 µM 33% | [6]; at 33.0 µM 28% | [6]; at 100.0 µM 39% | [7]; [16] 12% | [7]; [17] 49% | [7]; at 50.0 µM 57.1% | [8]; at 1.2 µM 7% | [8]; at 3.7 µM 8% | [8]; at 11.0 µM 32% | [8]; at 33.0 µM 47% | [8]; at 100.0 µM 57% | [9]; [16] 8% | [9]; [17] 35% | [9]; at 50.0 µM 51.6% | [10]; at 1.2 µM 3% | [10]; at 3.7 µM 9% | [10]; [16] 4% | [10]; at 11.0 µM 25% | [10]; at 33.0 µM 38% | [10]; [17] 38% | [10]; at 100.0 µM 53% | [11]; at 1.2 µM 3% | [11]; at 3.7 µM 8% | [11]; at 11.0 µM 10% | [11]; at 33.0 µM 12% | [11]; at 100.0 µM 15% | [12]; at 1.2 µM 5% | [12]; at 3.7 µM 7% | [12]; at 11.0 µM 17% | [12]; at 33.0 µM 18% | [12]; at 100.0 µM 21% | [13]; at 1.2 µM 6% | [13]; at 3.7 µM 14% | [13]; at 11.0 µM 20% | [13]; at 33.0 µM 27% | [13]; at 100.0 µM 37% | [14]; [16] 14% | [14]; [17] 43% | [14]; at 50.0 µM 50.4% | [15]; at 1.2 µM 5% | [15]; at 3.7 µM 13% | [15]; at 11.0 µM 8% | [15]; at 33.0 µM 14% | [15]; at 100.0 µM 22%

O/N=C/C1c2ccccc2-c2ccccc21
active: [1]; at 100.0 µM 97% | [4]; at 100.0 µM 97% | [5]; at 50.0 µM 99% | [5]; at 100.0 µM 72% | [6]; at 100.0 µM 96% | [9]; at 50.0 µM 96% | [10]; at 50.0 µM 98.8% | [11]; at 100.0 µM 70% | [13]; at 100.0 µM 88% | [14]; at 50.0 µM 97.3% | [15]; at 33.0 µM 74% | [15]; at 100.0 µM 97%
inactive: [1]; at 1.2 µM 0% | [1]; at 3.7 µM 6% | [1]; at 11.0 µM 20% | [1]; at 33.0 µM 58% | [2]; at 1.2 µM -4% | [2]; at 3.7 µM -4% | [2]; at 11.0 µM -7% | [2]; at 33.0 µM 20% | [2]; at 100.0 µM 49% | [3]; at 1.2 µM -1% | [3]; at 3.7 µM 7% | [3]; at 11.0 µM 9% | [3]; at 33.0 µM 28% | [3]; at 100.0 µM 51% | [4]; at 1.2 µM -1% | [4]; at 3.7 µM -6% | [4]; [16] -199% | [4]; at 11.0 µM 24% | [4]; at 33.0 µM 62% | [4]; [17] 58% | [4]; at 50.0 µM 56.2% | [5]; at 1.2 µM 3% | [5]; at 3.7 µM 1% | [5]; [16] -53% | [5]; at 11.0 µM -15% | [5]; at 33.0 µM 21% | [5]; [17] -13% | [6]; at 1.2 µM -1% | [6]; at 3.7 µM -1% | [6]; at 11.0 µM 9% | [6]; at 33.0 µM 51% | [7]; [16] -59% | [7]; [17] 30% | [7]; at 50.0 µM 50.8% | [8]; at 1.2 µM -3% | [8]; at 3.7 µM -3% | [8]; at 11.0 µM -6% | [8]; at 33.0 µM 2% | [8]; at 100.0 µM 53% | [9]; [16] -57% | [9]; [17] 8% | [10]; at 1.2 µM -6% | [10]; at 3.7 µM -2% | [10]; [16] -70% | [10]; at 11.0 µM -7% | [10]; at 33.0 µM 0% | [10]; [17] -15% | [10]; at 100.0 µM 59% | [11]; at 1.2 µM -1% | [11]; at 3.7 µM -2% | [11]; at 11.0 µM -3% | [11]; at 33.0 µM 22% | [12]; at 1.2 µM 4% | [12]; at 3.7 µM -6% | [12]; at 11.0 µM -3% | [12]; at 33.0 µM 18% | [12]; at 100.0 µM 64% | [13]; at 1.2 µM 0% | [13]; at 3.7 µM -2% | [13]; at 11.0 µM 0% | [13]; at 33.0 µM 44% | [14]; [16] -102% | [14]; [17] 39% | [15]; at 1.2 µM 2% | [15]; at 3.7 µM 11% | [15]; at 11.0 µM 44%
